According to PubChem BioAssay AID778 (Sanford-Burnham Center for Chemical Genomics, 2007):
The whole screen tested about 96,000 compounds, of which about 20,000 (21%) were called active. Only a sample is shown. Values without a mark were called inactive.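 The calls were made as follows: active = CYP2C19 inhibition above a set limit at 5 µM in the primary screen (cut at about 50% in these data); inactive = the rest.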

These compounds were tested against Cytochrome P450 2C19 (Homo sapiens) (UniProt P33261) (assay: blockers of cytochrome P450 2C19 activity – biochemical, luminescence, ADME assay, primary screen (AID 778;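 also: plate controls were negative control wells for no effect and 2.5 mM tranylcypromine positive control for full effect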)). Settings: CYP2C19 Supersomes, luciferin-H EGE luminescence, 30 min; at 5 µM; hits give high values.
Chain of Cytochrome P450 2C19 (Homo sapiens) (P33261 whole entry, looked up): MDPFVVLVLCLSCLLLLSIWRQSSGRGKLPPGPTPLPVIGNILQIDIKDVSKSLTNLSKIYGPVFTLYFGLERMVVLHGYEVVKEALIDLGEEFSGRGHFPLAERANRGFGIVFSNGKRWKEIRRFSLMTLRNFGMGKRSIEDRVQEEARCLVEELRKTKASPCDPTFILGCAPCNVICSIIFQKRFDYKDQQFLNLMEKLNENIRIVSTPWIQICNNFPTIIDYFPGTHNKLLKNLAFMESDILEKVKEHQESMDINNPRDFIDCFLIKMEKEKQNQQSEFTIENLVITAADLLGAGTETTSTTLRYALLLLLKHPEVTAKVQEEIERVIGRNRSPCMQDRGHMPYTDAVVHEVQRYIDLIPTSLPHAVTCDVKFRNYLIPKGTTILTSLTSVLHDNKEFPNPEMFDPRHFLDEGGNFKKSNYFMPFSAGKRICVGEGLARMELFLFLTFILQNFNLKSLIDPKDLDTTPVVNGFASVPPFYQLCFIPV

Structure (SMILES) | inhibition
CCOc1cc2[nH]c(=S)n(Cc3ccc(C(=O)NCCOC)cc3)c(=O)c2cc1OCC | -10.8%
CCC(C)NC(=O)c1cc(Cl)ccc1OC (configuration not stated) | 22%
CC(=O)Oc1ccc(C(C)=O)c2c1OCCO2 | 12.1%
O=c1oc2c(Cl)cc(Cl)cc2cc1-c1nnc(Nc2ccccc2F)s1 | -3.7%
Cc1oc(CC(C)C)c(CN2CCCC2)c1C(=O)O | -15.6%
Cc1cc(Cl)c(S(=O)(=O)NCc2cccnc2)cc1OCC(N)=O | -7.3%
CCOc1ccc(NS(=O)(=O)c2ccc(OCC(=O)NCCCOC)cc2)cc1 | 2.3%
Cc1nc2cc(NC(=O)NCc3ccccc3)ccc2o1 | -8.7%
Oc1c(C(c2ccco2)N2CCC3(CC2)OCCO3)sc2ncnn12 (configuration not stated) | 68.4% (active)
COC(=O)c1sccc1N/N=C(\C)c1ccc(F)c(Cl)c1 | -0.3%
N#CC1=C(SCc2ccccc2)NC(=O)C(C#N)C12CCCC2 (configuration not stated) | 63.9% (active)
Cc1cccc(NC(=O)c2cc(N3C(=O)CCC3=O)ccc2Cl)n1 | 14.7%
COc1ccc(N2C(=O)c3cccc4cccc(c34)C2=O)nn1 | -8.5%
O=C(CSc1nnc(-c2ccco2)n1CC1CCCO1)c1ccccc1 (configuration not stated) | 70.4% (active)
COCCNC(=O)C(c1ccc(C)o1)N(Cc1ccccc1)C(=O)Cn1nnc2ccccc21 (configuration not stated) | 29.3%
CC(C)Cc1oc(C(=O)O)cc1CN | 4.2%
O=C(NNS(=O)(=O)c1ccc(Cl)cc1)C1CCN(Cc2ccccc2)CC1 | 6%
O=C1C=C(c2ccc(Cl)cc2)C(=O)N1Nc1ccccc1 | 19.7%
CCc1ccc(-c2nnn(Cc3nn[nH]n3)n2)cc1 | 14.2%
Cn1c(=O)[nH]c(=O)c2c1nc(CN(Cc1ccccc1)Cc1ccccc1)n2CCN1CCOCC1 | 14.9%
CC(=O)c1cccc(NC(=O)c2ccncc2)c1 | 74.6% (active)

Structure (SMILES) | inhibition
Cc1ccnc(N2CCC(C(=O)NC3CCCCCC3)CC2)n1 | 94.4% (active)
O=S(=O)(c1cccs1)N1CCc2ccccc2C1 | 78% (active)
CCOc1ccccc1NC(=O)c1cc(S(=O)(=O)N2CCC3(CC2)OCCO3)ccc1F | 9.8%
O=C(Nc1cc(C(F)(F)F)ccc1Cl)c1cc2nc3c(c(C(F)(F)F)n2n1)CCCC3 | 7.6%
CC1(N2CCOCC2)CC2(O)C(=[N+]1[O-])CCc1nonc12 (configuration not stated) | 21.6%
CCC(c1nnnn1Cc1ccccc1)N(Cc1cc2cc(OC)ccc2[nH]c1=O)CC1CCCO1 (configuration not stated) | 44.9%
N#CC(C(N)=O)=C1CCC2(CC1)OCCCCO2 | 24.1%
CCSC1(SCC)N=C(N)C2(C#N)C(c3ccccc3)NC(C)=CC12C#N (configuration not stated) | 16.1%
Cc1cc(N2C(=O)C(=O)/C(=C(/O)c3ccc(Cl)cc3)C2c2cccc(Br)c2)no1 (configuration not stated) | -6.1%
CN1CC(c2ccccc2)C2(COc3ccccc3C2=O)C12C(=O)Nc1ccccc12 (configuration not stated) | 46.7%
Cc1occc1C(=O)Nc1nnc(C2CCCCC2)s1 | -3.5%
COc1ccc(C(=O)c2oc3ccc(Br)cc3c2NC(C)=O)cc1 | -4%
O=C(N/N=C/c1ccsc1)c1cc(O)cc(O)c1 | 7%
O=C(Nc1ccc(S(=O)(=O)N2CCc3ccccc3C2)cc1)c1ccccc1 | 0.3%
Cn1ccs/c1=N\S(=O)(=O)c1ccc(C(C)(C)C)cc1 | 65% (active)
CC1(C)CC(=O)c2cc(OCC(=O)NCC3CCCO3)ccc2O1 (configuration not stated) | 16.2%
CSc1ccc(/C=N\NC(=O)COc2ccc(Cl)cc2Br)cc1 | 76.4% (active)
Cc1ccc(-n2nc3cc(Cl)c(NC(=O)c4ccco4)cc3n2)cc1 | 10.3%
Cn1c(=O)c2c(nc(NCCc3ccccc3)n2Cc2ccccc2)n(C)c1=O | 8.9%
COC(=O)Nc1c(C)n(C)n(-c2ccccc2)c1=O | -13.8%
COc1ccccc1CNC(=O)Cn1cc2c(n1)CCCC2 | 20.5%

Structure (SMILES) | inhibition
Cc1ccc(NC(=O)COc2ccc(-n3ccnc3)cc2)cc1Cl | 99.2% (active)
O=C(/C=C/c1ccco1)Nc1cccc(-c2nc3ccccc3[nH]2)c1 | 47.9%
C/C(=N\c1nc2ccccc2n1C)c1cc(Cl)ccc1O | -5.8%
COc1ccc2c(c1OC)C(=O)OC2c1c(O)nc(SC)n(-c2ccccc2)c1=O (configuration not stated) | -15.5%
Nc1c(-c2cccc(Cl)c2)cnn1-c1cccc([N+](=O)[O-])c1 | 24%
CC1=NN(Cc2ccccc2)C(=O)/C1=C/c1ccc(N(C)C)cc1 | 10.1%
COc1ccc(C2C(C(=O)Nc3ccccc3OC)=C(C)Nc3nnnn32)c(OC)c1 (configuration not stated) | 32.5%
O=C(CSCc1c(F)cccc1Cl)NCC1CCCO1 (configuration not stated) | 52.6% (active)
Cc1c(NC(=O)C(C)OC(=O)c2cc3c4ccccc4n(C)c3s2)c(=O)n(-c2ccccc2)n1C (configuration not stated) | 3.3%
COCCOC(=O)C1=C(C)NC(=O)CC1c1cc2c(cc1Br)OCO2 (configuration not stated) | 83.7% (active)
O=C(CCCOc1ccccc1)NCc1ccco1 | 36.6%
O=C(Cn1c(=O)sc2ccccc21)Nc1ccc2c(c1)OCCO2 | 7.6%
CCOC(=O)c1ccc(COC(=O)CCc2nc(-c3ccccc3)c(-c3ccccc3)o2)cc1 | 34.1%
O=C(OC(C(=O)NC1CCCC1)c1ccc(F)cc1)c1ccno1 (configuration not stated) | 8.1%
CCCCN(CC)CCNC(=O)c1[nH]c(C)c(C(C)=O)c1C | -8%
Cc1nnc(SCC(=O)N2CCN(c3ccccc3)CC2)n1-c1ccccc1 | -4.9%
O=C1C(Cl)=C(N2CCOCC2)C(=O)N1c1ccccc1 | 84.7% (active)
CC(c1ccco1)N(C(=O)c1ccc(S(=O)(=O)N2CCCCC2)cc1)c1ccccn1 (configuration not stated) | 59.1% (active)
CCOC(=O)c1c(-c2cccc(C)c2)csc1NC(=O)c1c(-c2ccccc2)noc1C | 37.7%
Cc1ccc(C)c(N2CCN(S(=O)(=O)c3ccc4c(c3)oc(=O)n4C)CC2)c1 | 4.3%
